Here are results for 21 compounds from PubChem BioAssay (NCATS).

Inconclusive results are not listed. Activity calls are given as the source filed them. Calls come from the whole dose curve; as a rule, active = well fitted curve in the direction sought with a large enough effect; inconclusive = small, poorly fitted or top-dose-only effect, or another doubt; inactive = no such curve, though single readings can be large; an effect the other way counts as inactive or inconclusive.

Test [1] can be described thus: qHTS of pediatric cancer cell lines to identify multiple opportunities for drug repurposing: Primary screen for SK-N-SH cells (AID 1347098). Note: nearly all actives have a fitted effect of over 65% in size. Note: potency is the fitted concentration of half-maximal effect. The procedure, abridged:
(§1)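 Cells (500-1,000/well) rested 5 h, then received compounds for 48 h; metabolically active cells were measured by CellTiter-Glo luminescence. Final concentrations spanned up to 46 µM (MIPE, 11-point) or 0.59 nM-46 µM (NPC, 8-point) in primary screens, 11-point in follow-ups.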

The nature of test [2]: qHTS of pediatric cancer cell lines to identify multiple opportunities for drug repurposing: Primary screen for NB1643 cells (AID 1347099). Note: nearly all actives have a fitted effect of over 50% in size. Note: potency is the fitted concentration of half-maximal effect. The procedure, abridged:
(§2)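 Following a 5-hour attachment period, cells at 500-1,000/well received compounds and were cultured for 48 hours. CellTiter-Glo was added and luminescence read to estimate viable, metabolically active cells.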
In general terms: In qHTS, concentration-response curves come from the screen itself.

The nature of test [3]: qHTS of pediatric cancer cell lines to identify multiple opportunities for drug repurposing: Primary screen for LAN-5 cells (AID 1347100). Note: potency is the fitted concentration of half-maximal effect. The procedure, abridged: (§3)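 Cells (500-1,000/well) in growth media were settled 5 h at 37 degrees C, then given compounds for 48 h. Viability was read as CellTiter-Glo luminescence. Primary runs used MIPE at 11 points (0.78 nM-46 µM) and NPC at 8 points (0.59 nM-46 µM); follow-ups used 11 points.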

A short description of test [4]: qHTS of pediatric cancer cell lines to identify multiple opportunities for drug repurposing: Primary screen for BT-12 cells (AID 1347101). Note: nearly all actives have a fitted effect of over 25% in size. Note: potency is the fitted concentration of half-maximal effect. The procedure, abridged:
as §1

Test [5] can be described thus: qHTS of pediatric cancer cell lines to identify multiple opportunities for drug repurposing: Primary screen for Rh18 cells (AID 1347102). Note: nearly all actives have a fitted effect of over 65% in size. Note: potency is the fitted concentration of half-maximal effect. A digest of the protocol:
as §3

The nature of test [6]: qHTS of pediatric cancer cell lines to identify multiple opportunities for drug repurposing: Primary screen for OHS-50 cells (AID 1347103). Note: nearly all actives have a fitted effect of over 40% in size. Note: potency is the fitted concentration of half-maximal effect. The procedure, abridged: as §1
Test [7] can be described thus: qHTS of pediatric cancer cell lines to identify multiple opportunities for drug repurposing: Primary screen for RD cells (AID 1347104). Note: nearly all actives have a fitted effect of over 55% in size. Note: potency is the fitted concentration of half-maximal effect. The procedure, abridged: as §2
Test [8] is described as follows: qHTS of pediatric cancer cell lines to identify multiple opportunities for drug repurposing: Primary screen for MG 63 (6-TG R) cells (AID 1347105). Note: nearly all actives have a fitted effect of over 50% in size. Note: potency is the fitted concentration of half-maximal effect. A digest of the protocol: as §2
Test [9] in a line: qHTS of pediatric cancer cell lines to identify multiple opportunities for drug repurposing: Primary screen for control Hh wild type fibroblast cells (AID 1347106).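 Note: series mostly up to about 46 µM; a drop in luminescence marks cytotoxicity and a rise apparent proliferation; nearly all actives have a fitted effect of over 55% in size.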 A digest of the protocol:
as §3

Test [10] is described as follows: qHTS of pediatric cancer cell lines to identify multiple opportunities for drug repurposing: Primary screen for Rh30 cells (AID 1347107). Note: nearly all actives have a fitted effect of over 75% in size. Note: potency is the fitted concentration of half-maximal effect. The procedure, abridged: as §3

For the compound `NC[C@@H]1O[C@@H](O[C@H]2[C@@H](O)[C@H](O[C@@H]3[C@@H](O)[C@@H](N)C[C@H](N)[C@H]3O[C@H]3O[C@H](CN)[C@@H](O)[C@@H](O)[C@H]3N)O[C@H]2CO)[C@H](N)[C@@H](O)[C@@H]1O`, the Potency result in [1], in [2], in test [3], in test [4], in test [5] and in [6] was “inactive” in each case. The Potency result in test [7], in test [8], in test [9] and in [10] was “inactive” each time.

Turning to `Nc1ncnc2c1ncn2[C@@H]1O[C@@H](CO)[C@H](O)[C@H]1O`, the Potency entry in test [1], in [2], in test [3], in [4], in test [5] and in [6] was “inactive” each time. The Potency result in test [7], in test [8], in [9] and in test [10] was “inactive” in each case.

On to `NC(=O)c1ccc2nc(-c3ccc(Oc4ccc(Cl)cc4)cc3)[nH]c2c1`, for which the Potency result in [1], in test [2], in test [5], in test [8] and in test [10] was “inactive” each time. Further, in [4], the Potency is 2.43 µM (active).

For `COC1CCC(N(C(=O)C2CCC(C)CC2)c2cc(C3=CCCCC3)sc2C(=O)O)CC1` (configuration not stated), the Potency result in test [1], in test [3], in test [4], in test [5], in [8] and in test [9] was “inactive” each time. For the same compound, in test [10], the Potency result is “inactive”. The Potency in test [2] was 23.5 µM (active).

Take `CN(C)c1cc(NC(=O)CNC(C)(C)C)c(O)c2c1C[C@@H]1C[C@H]3[C@H](N(C)C)C(=O)C(C(N)=O)=C(O)[C@@]3(O)C(=O)C1=C2O`: the Potency result in test [1], in test [2], in test [4], in test [5], in test [6] and in test [7] was “inactive” each time. In addition, the Potency result in [8], in [9] and in [10] was “inactive” throughout.

As to `OC[C@H]1O[C@@H](n2cnc3c2NC=NC[C@@H]3O)C[C@H]1O`, the Potency entry in [1], in [3], in test [4], in [5], in test [6] and in test [7] was “inactive” in each case. Besides, the Potency entry in [8] was “inactive”.

Regarding `COc1ccc(-n2c(C)c([N+](=O)[O-])c3ccc(O)cc32)cc1`, the Potency is 19.2 µM (active) in test [1] and 5.9 µM (active) in test [2]. Besides, the Potency entry in test [3], in test [5], in test [6], in test [8] and in [9] was “inactive” throughout.

With `Cc1cccc(C)c1OCC(C)N` (configuration not stated), the Potency entry in [1], in [3], in test [4], in [5], in test [6] and in test [7] was “inactive” in each case. Also, the Potency entry in test [8], in test [9] and in test [10] was “inactive” each time.

For `C=C1C(=O)[C@@]23C(CC[C@@H]1[C@H]2O)[C@@]12CO[C@]3(O)[C@@H](O)[C@@H]1C(C)(C)CC[C@@H]2O` (some centres not stated), the Potency in [1] is 15.2 µM (active); in test [3], 1.66 µM (active); in test [4] it was 3.43 µM (active); in [5] it was 9.35 µM (active); in test [6] it was 9.68 µM (active); in test [7], 9.35 µM (active). Moreover, the figures for the Potency in test [8] and in test [10] were 4.69 µM (active) and 7.43 µM (active), respectively. In test [9], the Potency entry was “inactive”.

Regarding `CNC1CCC(N(Cc2cccc(-c3ccncc3)c2)C(=O)c2sc3c(F)ccc(F)c3c2Cl)CC1` (configuration not stated), the Potency is 19.2 µM (active) in test [1]; 18.7 µM (active) in test [2]; 24.3 µM (active) in test [6]; 10.5 µM (active) in test [7]; 23.5 µM (active) in [8].

As to `NCCS`, the Potency result in [1], in [3], in test [4], in test [5], in test [6] and in test [7] was “inactive” each time. Moreover, the Potency result in [8], in test [9] and in test [10] was “inactive” each time.

As to `CC1CCC(C(=O)N(c2cc(C#CC(C)(C)C)sc2C(=O)O)C2CCC(O)CC2)CC1` (configuration not stated), the Potency result in [1], in test [3], in [4], in test [5], in [8] and in test [9] was “inactive” throughout. In addition, the Potency in test [2] is 20.9 µM (active).

For the compound `CCOC(CN1C(=O)[C@](CC(=O)Nc2ccc(C)cc2)(NC(=O)Nc2ccc(C)cc2)c2ccccc21)OCC`, the Potency result in test [1], in test [5], in test [9] and in test [10] was “inactive” throughout. Also, in test [2], the Potency is 16.6 µM (active).

As to `COCCOC(=O)C1=C(C)NC2=C(C(=O)CC(c3ccccc3OC)C2)C1c1cccc(O)c1` (configuration not stated), the Potency in test [1] is 13.6 µM (active); in [2] it was 20.9 µM (active); in [3], 13.2 µM (active); in [6], 19.3 µM (active); in test [7], 18.7 µM (active); in [8] it was 14.8 µM (active). For the same compound, the Potency result in test [4] and in test [9] was “inactive” each time.

Turning to `CC1(C)S[C@H]2[C@H](NC(=O)[C@@H](N)c3ccc(O)cc3)C(=O)N2[C@@H]1C(=O)O`, the Potency in [1] was 24.1 µM (active); in [2] it was 1.18 µM (active); in [3], 3.72 µM (active); in test [5], 2.96 µM (active); in test [7], 2.96 µM (active); in [8] it was 3.72 µM (active). Besides, the Potency result in [9] was “inactive”.

In the case of `C[C@]12CCC3c4ccc(O)cc4CCC3C1CCC2=O` (some centres not stated), the Potency entry in [1], in test [3], in test [4], in [5], in test [7] and in test [8] was “inactive” throughout. Besides, the Potency result in test [9] and in [10] was “inactive” each time.

For `O=C(O)C(O)Cc1ccc(O)c(O)c1` (configuration not stated), the Potency result in [1], in test [2], in test [4], in test [5], in test [7] and in test [8] was “inactive” throughout. Besides, the Potency result in [9] and in test [10] was “inactive” in each case.

For `C[N+]1(C)[C@@H]2CC(OC(=O)[C@H](CO)c3ccccc3)C[C@H]1[C@H]1O[C@@H]12` (some centres not stated), the Potency entry in test [1], in test [3], in [4], in test [5], in [6] and in test [7] was “inactive” in each case. The Potency entry in test [8], in [9] and in [10] was “inactive” each time.

As for `O=C(Nc1ccccc1-c1cn2c(CN3CCNCC3)csc2n1)c1cnc2ccccc2n1`, in test [1], the Potency entry was “inactive”. Moreover, the Potency is 13.2 µM (active) in test [2]; 20.9 µM (active) in [3]; 8.33 µM (active) in [5]; 27.3 µM (active) in test [6]; 33.2 µM (active) in test [7]; 23.5 µM (active) in test [8]. The Potency in [10] was 23.5 µM (active).

Take `COc1ccc(-c2cc(=O)c3c(O)cc(O)cc3o2)cc1O`: the Potency is 24.1 µM (active) in [1], 4.69 µM (active) in test [2] and 7.43 µM (active) in test [3]. Further, the Potency result in test [8] and in [10] was “inactive” in each case.

In the case of `CC(C)n1nc(-c2ccc3oc(N)nc3c2)c2c(N)ncnc21`, the Potency in [1] is 21.5 µM (active); in [3], 18.7 µM (active); in [4], 0.306 µM (active); in test [5], 0.235 µM (active); in [6] it was 0.0012 µM (active); in test [7], 0.0296 µM (active). Further, the values for the Potency in [8] and in test [10] were 0.0007 µM (active) and 11.8 µM (active), respectively.
